According to the supplement of paper PMC12045047:
Values without a mark were called inactive.

Tested on: primary human airway basal cells (HBEC, luciferase-transduced)
Experiment: proliferation (luciferase bioluminescence) Z score relative to plate mean; higher = more proliferation / more cells, active = 1.96 or more
Settings: donor: 1, library: ENZO Libraries, 4 days
Procedure: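 Primary human bronchial epithelial (airway basal) cells from two donors, lentivirally transduced with pHIV-Luc-ZsGreen, were seeded at 2000 cells/well in 384-well plates in FAD medium with ENZO or Prestwick library compounds and cultured for 4 days. Luciferin was then added and bioluminescence was read as a measure of cell number. Relative light units were converted to Z scores against the plate, and the mean of triplicate wells is reported.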

Structure (SMILES)	proliferation (0.5 µM)	proliferation (5 µM)
N#CC(=C(/N)Sc1ccccc1N)/C(C#N)=C(/N)Sc1ccccc1N	-1.3	-1.33
O=C1CCc2c(ccc3ccccc23)O1 [Splitomicin]	-0.477	-0.269
O=C1Cc2c([nH]c3ccc(Br)cc23)-c2ccccc2N1 [Kenpaullone]	3.89 (active)	-0.683
CC(C)(C)c1cc(C=C(C#N)C(N)=S)cc(C(C)(C)C)c1O	-0.666	-0.702
Cc1ccc(NC(=O)c2cccc(N(C)C)c2)cc1NC(=O)c1ccc(O)cc1	0.389	0.18
C=CC(=O)c1ccc2ccccc2c1	0.129	-0.357
CC1CNc2c(cccc2S(=O)(=O)N[C@@H](CCCNC(=N)N)C(=O)N2CC[C@@H](C)C[C@@H]2C(=O)O)C1 (some centres undefined) [Argatroban]	0.0616	-0.0211
CN(C)CCCn1cc(C2=C(c3c[nH]c4ccccc34)C(=O)NC2=O)c2ccccc21	2.64 (active)	-0.932
N#C/C(=C\c1ccc(O)c(O)c1)C(=O)NCc1ccccc1	0.366	-0.179
Cn1cnc2c(NCc3ccccc3)nc(NCCO)nc21 [Olomoucine]	0.166	-0.244
O=c1c(-c2ccc(O)cc2)coc2cc(O)cc(O)c12 [Genistein]	0.674	2.14 (active)
NC(=O)c1ccncc1 [Isonicotinamide]	0.125	-0.0123
